Screens as filed in PubChem BioAssay.
Most compounds without a hit are left out; they make up all but 4% or so of the library.
ROMK primary = modulates human ROMK potassium channel activity | Tet-inducible ROMK, thallium flux fluorescence; actives lie on both sides | 130,000 tested, 2% active | B-score at 10 µM | P48048;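 active = signal ratio slope over the read window, or its plate-corrected B-score, at least 3 SD from the plate mean, either direction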;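 also: B-score of the F/F0 ratio slope over 7 to 12 s after thallium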
Measles CPE = protection of cells from measles virus; AID 841; protection (pct of control), % at 4 µM; Measles virus-infected cells, CPE protection, absorbance; 140,000 tested, 1.5% active; in the data active = protection mostly above about 24%, no sharp cut-off; inactive = mostly below about 26%
Arbovirus inh = antivirals against arbovirus infection; arbovirus infection cell-based antiviral screen; AID 1251; inhibition, % at 10 µM; 200,000 tested, 0.37% active; in the data active = inhibition above about 30%
Cl transport mod = modulates chloride dependent transport by human KCC2; Q9H2X9; KCC2 cells, thallium flux FluoZin-2 fluorescence; B-score of Tl+ flux slope (higher = more flux/activation; lower = inhibition) at 10 µM; 190,000 tested, 2.2% active;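 active = thallium flux slope and its plate-corrected score both differing from the plate sample mean at a set confidence after two filtering rounds, in either direction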;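 also: slope of fluorescence scaled to starting intensity during 10 to 20 s after thallium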
HSV augment = increases HSV replication in cells | HSV replication augmentation in cells, fold increase | maximum fold increase | 220,000 tested, 0.005% active; in the data active = maximum fold increase above about 1.5; inconclusive = no clear call, values can overlap the other calls; tested in PC3 cells
KCC2 secondary = confirmation of human KCC2 transport modulators; normalised thallium flux (F/F0 slope) at 10 µM; HEK293-KCC2, thallium flux, FluoZin2 fluorescence; active compounds read high; AID 1713; 3,700 tested, 15% active; shares compounds with Cl transport mod;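 active = thallium flux slope above the same plate's solvent-only control mean plus 3 SD; inconclusive = the two replicate wells disagree; inactive = no significant difference from solvent-only control wells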
KCC2 bumet counter = thallium flux persisting under bumetanide in KCC2 cells, counter-screen secondary assay | HEK293-KCC2 + bumetanide/ouabain, thallium flux FluoZin2; active compounds read high | shares compounds with Cl transport mod | 3,700 tested, 49% active | AID 1714 | normalized thallium flux at 10 µM;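 active = thallium entry rate above the same plate's blocked-transporter control wells by more than 3 SD; inconclusive = the two repeat wells disagree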;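 also: raw slope of fluorescence over initial fluorescence between 10 and 20 s after thallium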
KCC2 secondary2 = KCC2 (human) modulation, second secondary assay. shares compounds with Cl transport mod. HEK293-KCC2, thallium flux FluoZin2 fluorescence; actives lie on both sides; F/F0 rise rate, 10–20 s post-thallium. normalized thallium flux at 10 µM. 3,700 tested, 23% active. AID 1715;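 active = thallium flux slope more than 3 SD above or below the plate's solvent-only control mean, mostly below; inconclusive = the two repeat wells disagreed; inactive = no significant shift from solvent-only controls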
HEK293 Tl flux = counter-screen for KCC2 modulators: effect in parental HEK293 cells; shares compounds with Cl transport mod; thallium flux FluoZin2, ouabain; baseline-ratio fluorescence slope, 10–20 s after thallium; thallium flux rate (normalised fluorescence) at 10 µM; 3,700 tested, 46% active; AID 1716;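 active = thallium flux rate significantly above the same plate's solvent-only control wells, beyond their mean plus 3 SD; inconclusive = the two replicate wells gave conflicting results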
KCC2 retest ouab = KCC2 (human) modulation, ouabain retest; shares compounds with Cl transport mod; HEK293-KCC2, thallium flux FluoZin2 fluorescence; bidirectional: low = inhibitor, high = activator; raw Tl+ flux slope (below DMSO = inhibition, above = activation) at 10 µM; 3,700 tested, 48% active; AID 1717;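 active = thallium flux slope beyond 3 SD from same-plate DMSO control mean in most replicates, usually higher, sometimes lower; inconclusive = repeat tests gave conflicting results; inactive = no significant difference from controls in most replicates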;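 also: slope of initial-normalized fluorescence between seconds 10 and 20 after thallium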
HEK counter2 = counter-screen for KCC2 modulators: effect in parental HEK293 cells; shares compounds with Cl transport mod; thallium flux FluoZin-2 fluorescence slope; thallium flux slope at 10 µM; 3,700 tested, 33% active; AID 1718;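 active = thallium flux slope above the same plate's solvent-control mean plus 3 SD in both duplicate wells; inconclusive = duplicate wells that disagreed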;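 also: run without ouabain in cells lacking the KCC2 cotransporter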
Numbers stand for hits; . = inactive; ? = inconclusive; / = not tested or not shown.

SMILES	ROMK primary	Measles CPE	Arbovirus inh	Cl transport mod	HSV augment	KCC2 secondary	KCC2 bumet counter	KCC2 secondary2	HEK293 Tl flux	KCC2 retest ouab	HEK counter2
O=C(NCc1cccs1)c1nc2c(nnn2Cc2ccc(F)cc2)c(=O)[nH]1	/	.	.	-2.3	.	.	?	0.023	.	?	.
CCOC(=O)c1[nH]c2ccccc2c1NC(=O)c1cc(OC)c(OC)c(OC)c1	/	/	/	.	.	/	/	/	/	/	/
O=[N+]([O-])c1ccccc1OCCCNCc1ccccc1	.	/	.	.	.	/	/	/	/	/	/
COc1ccc(OC)c(S(=O)(=O)Nc2cnc3ccccc3c2)c1	/	.	.	-5.59	.	.	.	.	.	.	.
CC(=O)NCCOc1nc(N(C)C)nc(N2CCCCC2)n1	.	/	.	.	.	/	/	/	/	/	/
CCCc1c(-c2ccc(O)cc2)nn(-c2ccc(O)cc2)c1-c1ccc(O)cc1	/	/	/	-2.5	.	.	.	.	?	.	.
CC(=O)N1CCCN(Cc2cn(-c3cc(C)ccc3C)nc2-c2ccccc2)CC1	.	/	.	.	.	/	/	/	/	/	/
COc1ccccc1-c1nc(C#N)c(N2CCN(Cc3ccccc3)CC2)o1	.	.	.	/	.	/	/	/	/	/	/
CN(Cc1ncc[nH]1)C(=O)CC1C(=O)NCCN1Cc1c(F)cccc1Cl (stereo unspecified)	.	/	.	.	.	/	/	/	/	/	/
COc1cc(C(=S)N2CCOCC2)ccc1OC(=O)Cc1ccc(F)cc1	.	.	.	-4.8	/	.	.	0.028	.	0.015	.
Oc1[nH]c2ccc(Br)cc2c1N=NC(=S)Nc1ccc(F)cc1	.	/	/	24.8	.	.	0.0331	?	0.0149	0.0307	0.0185
CC(C)(C)C1CCC(=NNC(=S)Nc2cccnc2)CC1 (stereo unspecified)	.	/	.	6.81	.	.	0.013	.	0.0142	?	0.0135
CC(C)OC(=O)CC1C(=O)NCCN1C(=S)NC(=O)c1ccc(F)cc1 (stereo unspecified)	.	/	.	.	.	/	/	/	/	/	/
Cc1cc2ccccn2c1C(=S)NC(=O)c1ccccc1	.	.	.	65.5	.	0.02	0.144	0.101	0.12	0.121	0.105
Oc1[nH]c2ccccc2c1/C=N/c1nccs1	/	.	.	15	/	0.013	0.023	.	?	?	?
Cc1[nH]c2ccccc2c1Cc1n[nH]c(=S)o1	/	.	.	-3.36	.	.	.	0.022	.	0.0414	.
O=C1COc2ccc(C(=O)COC(=O)CNC(=O)c3ccco3)cc2N1	.	/	.	.	.	/	/	/	/	/	/
COn1c(SCc2ccc(C)cc2C)nc2ccccc2c1=O	/	.	.	.	.	/	/	/	/	/	/
Cc1ccsc1/C=N\NC(=O)c1ccc2c(c1)OCO2	/	.	.	5.91	/	.	0.00635	.	0.0107	.	?
CCN(CC)c1c([N+](=O)[O-])c(=O)n(CC)c2ccccc12	/	/	/	-4.55	.	.	0.00308	.	0.00451	0.0166	0.00756
COc1ccc(OC)c(/C(O)=C/C(=O)C(=O)Nc2cc(C)ccc2OC)c1	.	.	.	4.01	.	.	0.0224	.	0.0157	0.0272	0.0176
O=C(CN1CCN(c2ccc([N+](=O)[O-])cc2)CC1)Nc1nccs1	.	.	.	.	/	/	/	/	/	/	/
Cc1nc(-c2nc(-c3c(C(=O)NNC(=O)c4ccc(Cl)cc4)noc3C)cs2)cs1	.	/	/	103	.	0.0432	0.149	.	?	0.0921	0.0214
COC(=O)c1cccc(Nc2cc(C)nc(-c3ccccc3O)n2)c1	.	.	.	/	.	/	/	/	/	/	/
CCOc1ccccc1NC(=O)C(=O)/C=C(\O)c1cc(OC)ccc1OC	.	.	.	5.81	.	.	0.0257	.	0.0218	0.0289	0.0144
SMILES	ROMK primary	Measles CPE	Arbovirus inh	Cl transport mod	HSV augment	KCC2 secondary	KCC2 bumet counter	KCC2 secondary2	HEK293 Tl flux	KCC2 retest ouab	HEK counter2
Cn1c(Cn2c3ccccc3c3ccccc32)n[nH]c1=S	/	/	/	/	.	/	/	/	/	/	/
O=C(CNC(=S)N(Cc1ccccc1Cl)C1CCCC1)NCCN1CCOCC1	.	/	.	.	.	/	/	/	/	/	/
O=C(CN1CCN(c2ccccn2)CC1)Nc1ccc2ccccc2c1	.	.	.	/	.	.	.	.	.	.	.
CN(Cc1ccccc1)c1oc(COc2ccccc2F)nc1C#N	/	.	.	/	.	.	.	.	.	?	.
CC/C(=N/Nc1ccccc1)c1cnnc(-c2ccccc2)n1	.	.	.	2.7	.	.	.	.	.	.	.
O=C(NC(=S)Nc1ccccc1[N+](=O)[O-])c1ccco1	.	/	.	25	.	0.017	0.077	.	0.032	0.064	0.016
O=c1c2ccccc2nc(-c2ccc(Cl)c(Cl)c2)n1O	.	.	.	34.8	.	0.0181	0.114	?	0.0625	0.0829	0.0228
O=S1(=O)CCN(Cc2ccc(Cl)c(C(F)(F)F)c2)CC1	.	/	.	.	.	/	/	/	/	/	/
CCc1nc2n(n1)C(O)c1cc([N+](=O)[O-])ccc1S2 (stereo unspecified)	/	/	/	.	.	/	/	/	/	/	/
Cn1cnc2cc(OC(=O)c3ccccc3)ccc21	.	.	.	/	.	.	.	.	.	.	?
c1coc(CNc2nc3nonc3nc2NCc2ccco2)c1	/	.	.	/	.	?	.	0.028	.	.	.
O=C(C1CCCCC1)N1CCCC(c2nc3c(nnn3Cc3ccccc3)c(=O)[nH]2)C1 (stereo unspecified)	.	.	.	/	.	.	?	0.026	0.0061	0.016	?
Cc1ccc(Nc2nc3ccccc3c(=O)s2)cc1C	.	.	.	17	/	.	0.031	0.043	0.026	0.039	0.028
CCC(=O)N1CCN(c2ccc(NC(=O)c3ccc(-c4ccccc4)cc3)cc2)CC1	/	.	.	/	/	/	/	/	/	/	/
COc1cc(C(=O)Nc2ccc3c(c2)OCO3)ccc1-n1cnnn1	.	.	.	.	.	/	/	/	/	/	/
CCC(Cc1ccccc1)n1c(=S)[nH]c2ccccc2c1=O (stereo unspecified)	.	/	.	50	.	0.019	0.15	.	0.059	0.088	0.017
Cc1ccc(C)c(Cn2nnc3c(=O)[nH]c(C4CCCN(C(=O)C5CCCCC5)C4)nc32)c1 (stereo unspecified)	/	.	.	/	.	/	/	/	/	/	/
O=c1cc(-c2ccccc2Cl)oc2c([N+](=O)[O-])c(O)cc(O)c12	.	.	.	-6.95	.	.	?	0.0185	0.00571	0.0108	?
